Screening data (PubChem)
DPM-DC inhibit: blocks S. pneumoniae diphosphomevalonate decarboxylase | purified DPM-DC, PK/LDH coupled NADH fluorescence | calls only at 10 µM | hit rate 0.49% among 65,000;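 active means the 320 compounds with the highest percent inhibition in the single-dose primary screen, excluding strongly autofluorescent ones, cut at about 32% in these data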;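 further: kinetic rate of NADH fluorescence loss reporting ADP formed by the decarboxylase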
NADH enzymes: inhibitors of enzymes used to reach an NAD/NADH endpoint. coupled PK/LDH NADH assays, four targets. IC50, µM (series often up to 10 µM), for the others: top-dose inhibition. hit rate 0.02% among 65,000;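 active means single-dose screening hits from any of four coupled enzyme assays that gave an IC50 when retested across doses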;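 further: the DPM-DC format reads NADH fluorescence rather than 340 nm absorbance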
Spn MK inh: inhibitors of Streptococcus pneumoniae mevalonate kinase | hit rate 0.48% among 65,000 | purified MK, PK/LDH-coupled NADH absorbance 340 nm | inhibition, % at 10 µM | AID 555;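 active means ranked among the strongest by inhibition in the single 10 µM screen, a fixed top-ranked set picked for dose follow-up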
PMK inhibit: S. pneumoniae PMK inhibition; purified PMK, PK/LDH-coupled NADH absorbance 340 nm; inhibition, % at 10 µM; hit rate 0.49% among 65,000;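 active means top-ranked compounds by inhibition in the single 10 µM screen, taking a fixed number of the strongest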;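 further: 0% = full reaction with DMSO carrier and 100% = background rate without enzyme reaction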
Autofluor 339: intrinsic fluorescence of library compounds, ex339/em460 – biochemical, MLSMR library, data from DPM-DC assay, artefact control, profiling panel; compound autofluorescence, ex339/em460 nm, NADH buffer; stronger effect = higher value; 1 = no-compound wells, NADH background; fluorescence fold increase at 10 µM; hit rate 5.5% among 65,000; AID 709;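 active means at 10 µM, mean starting fluorescence two-fold or more over control wells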;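 further: signal is the first read of a kinetic run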
Abs 340nm: compounds absorbing at 340 nm; compound absorbance at 340 nm, fold over control; fold change at 10 µM; 65,000 tested, under 10 active; AID 708;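 active means at 10 µM dose, initial 340 nm absorbance at least 2 fold that of control wells; inactive means change under 2 fold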;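 further: initial absorbance extrapolated from kinetic A340 decline of NADH oxidation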
* hit, by the source's call; i = inactive; / = no result shown; + = active, no number; [ ] = dose if it differs, or a comment. Hits are enriched below; roughly 6.3% of the tested compounds scored in any of these assays.

SMILES	DPM-DC inhibit	NADH enzymes	Spn MK inh	PMK inhibit	Autofluor 339	Abs 340nm
COc1ccc(-c2c3c(=O)n(C)c(=O)n(C)c3cn2C2CCCCC2)cc1	i	8%	18	7	1.6	1
CC(NC(=O)c1cccc(N2CCCC2=O)c1)c1ccc2c(c1)OCCO2 (stereo not given)	+	17%	0	18	1.4	1
CCN(CC)CCOC(=O)c1cccc(Br)c1	i	1%	/	1	1.1	1
CCn1c2ccccc2c2nnc(SCc3cc(=O)n4ccsc4n3)nc21	i	3%	6	4	1.1	1
Cc1cc(C)cc(N(CC(=O)NCc2ccco2)S(=O)(=O)c2c(C)noc2C)c1	i	9%	8	14	1.1	1
CCCCc1cc(=O)oc2cc(C)cc(OC(C)C(=O)O)c12 (stereo not given)	/	2%	4	9	3*	1
Cc1cccn2c(=O)c3cc(C(=O)N(C)C)n(C)c3nc12	/	9%	8	10	4.9*	1.1
CC(C)=CC(=O)Nc1ccc(Br)cc1	i	5%	14	+	1.1	0.97
Brc1ccccc1-c1nnc2sc(Cc3ccccc3)nn12	i	6%	4	6	1.1	1
Cc1ccsc1C1NC(=O)c2ccccc2N1 (stereo not given)	/	1%	1	0	1.9	1.1
C=CCn1c(=N)c(C(=O)OCC)cc2c(=O)n3cc(C)ccc3nc21	/	3%	5	0	2.1*	1
COc1cc(OC)c(C2CC(=O)N3CN(c4ccccc4)CSC3=C2C#N)cc1OC (stereo not given)	i	23%	64*	5	1.1	1.1
Cn1cc(-c2nc3ccccc3[nH]2)c2ccccc21	/	1%	3	0	2.1*	1
Cc1cccn2c(=O)c3cc(C(=O)NC4CCCC4)c(=N)n(C4CCCC4)c3nc12	/	2%	6	0	2.4*	1
Cn1c(=O)c2c(nc(N3CCCCCC3)n2Cc2cccc3ccccc23)n(C)c1=O	i	4%	13	0	1	1
Cc1c(C)c2cc(Cl)c(OCc3nn[nH]n3)cc2oc1=O	/	7%	5	9	3.8*	1.1
Fc1ccc(N2CCN(C(c3cccs3)c3nnnn3C3CCCC3)CC2)cc1 (stereo not given)	i	10%	14	17	1.1	1
CCNc1nc(N)c(C(=O)c2ccc(Cl)s2)s1	i	6%	12	5	1.1	1.1
Cc1oc2cc(O)cc(C)c2c(=O)c1-c1cnn(-c2ccccc2)c1	i	2%	0	7	1.2	1
COc1ccc(S(=O)(=O)C(C#N)c2nc3ccccc3nc2N2CCC(C)CC2)cc1 (stereo not given)	i	5%	6	0	1.5	1.1
CCCN1C(=O)c2cc(C(=O)O)ccc2C1O (stereo not given)	i	6%	38	1	1	1
O=c1[nH]c(-c2cccnc2)nc2ccccc12	i	1%	0	3	1.1	1
CN1/C(=C\C(=O)C(F)F)C(C)(C)c2ccccc21	i	5%	32	0	1.1	1
c1cncc(-c2nnc(C3CCCCC3)o2)c1	i	3%	10	0	1.2	1
C=CCSC1=C(C#N)C(c2ccc(OCC)cc2)CC(=O)N1 (stereo not given)	i	4%	0	10	1.1	1
SMILES	DPM-DC inhibit	NADH enzymes	Spn MK inh	PMK inhibit	Autofluor 339	Abs 340nm
CCc1cc(=O)oc2c(CN3CCCC3)c(O)c(Cl)cc12	/	2%	4	0	2.3*	1.1
Cc1ccc(-c2nc(CN(C)C)cc(CN(C)C)c2O)cc1	/	8%	10	6	3.8*	1.1
CCOc1ccc(N(CC(=O)NC2CCCC(C)C2C)S(=O)(=O)c2c(C)noc2C)cc1 (stereo not given)	+	6%	8	9	1	0.99
CCOc1ccc(N(Cc2cc3cc(OC)ccc3[nH]c2=O)S(C)(=O)=O)cc1	i	12%	4	5	2.8*	1
CCOC(=O)N1CCN(S(=O)(=O)c2ccc(F)cc2)CC1	i	7%	9	12	1.2	1
Cn1c(Cl)cnc1C1CC(=O)c2cc(Cl)ccc2O1 (stereo not given)	i	3%	10	5	1.1	1
CSc1ccc(CN2CCC(O)CC2)cc1	i	22%	58*	8	1.1	1.1
Cc1ccc(O)c(C(=O)c2cc(C#N)c(=O)n(CC3CCCO3)c2)c1 (stereo not given)	i	5%	3	17	1	1
Cc1nc2ccccc2c2oc(C(=O)Nc3ccc4c(c3)OCCO4)cc12	/	11%	14	7	2.1*	1
CCC(=O)Nc1ccc(Cl)c(NC(=O)C(C)C)c1	i	2%	8	8	1	0.99
c1csc(Cc2nc(-c3ccc(-n4cccc4)cc3)no2)c1	i	4%	4	7	1.1	1
CNc1nnc(-c2ccncc2)s1	/	12%	10	14	4.3*	1.1
O=C(O)CSc1nnc(-c2ccncc2)n1C1CCCCC1	i	7%	12	8	1.1	1
Cc1ccc(OCCn2c(C)c(/C=N/n3cnnc3)c3ccccc32)cc1	+	15%	9	0	0.98	1.1
Cc1cc(C(=O)N2CCN(Cc3ccc4c(c3)OCO4)CC2)cs1	i	3%	9	1	1.1	1
Cc1c(C)c2cc(Cl)c(O)c(CN3CCCC(C)C3)c2oc1=O (stereo not given)	/	4%	2	6	2.4*	1.1
CCCC(C(=O)NC1CCCC1)N(CC1CCCO1)C(=O)c1snc(C(N)=O)c1N (stereo not given)	i	14%	18	11	2.8*	1
COc1ccc(NC(=O)c2ccco2)cc1NC(=O)c1ccc(C)cc1	i	9%	0	27*	1.1	1
O=C(CSc1n[nH]c(-c2ccc(S(=O)(=O)NC3CCCCC3)cc2)n1)N1CCCC1	i	16%	10	14	3*	1.1
Cc1cc2nn(-c3ccccc3)nc2cc1NC(=O)c1cccs1	i	1%	1	1	1.3	1.1
COc1ccc(-c2ccc(-c3noc(-c4ccccc4OC)n3)c(OC)n2)cc1	/	1%	7	4	3*	1.1
COCCCN(C(=O)Nc1ccccc1)C(C)c1ccncc1 (stereo not given)	i	2%	5	0	1.1	1
CCCCCn1c(=NC(=O)c2ccco2)c(C(=O)OCC)cc2c(=O)n3ccccc3nc21	i	9%	5	9	3*	1.1
CSc1nc(-c2ccccc2O)nc(-c2ccccc2O)n1	i	9%	8	10	1.1	1.1
COC(=O)c1[nH]c2cc(OC)c(OC)cc2c1NC(=O)CN1CCN(Cc2ccccc2)CC1	/	9%	3	15	3.7*	1.1
